G9a inh = G9a (human) methyltransferase inhibition; Q96KQ7; G9a H3K9 monomethylation, AlphaScreen, 2 h; Potency, µM (series often up to 102 µM), without a hit: at the top dose activity, negative = inhibition, hits mostly inhibitors; hit rate 8.8% among 350,000; AID 504332; also: potency is read from the fitted curve at half-maximal effect; % is scaled to controls: 0 for no effect and ±100 for the full control effect; nearly all actives have a fitted effect of over 75% in size
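G9a (20 nM) was preincubated 15 min with compound, then reacted 2 h at room temperature with 500 nM biotin-H3K9 peptide and 20 µM SAM. Monomethyl-H3K9 detected by AlphaScreen using anti-H3K9me1 antibody.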
Six1-Eya2 blk = inhibitors of human Six1/Eya2 interaction; Q15475+O00167; AlphaScreen GST-Six1/His-Eya2 binding, biochemical; stronger effect = lower value; activity change, % (no concentration beside the values); hit rate 0.56% among 360,000; AID 651725; in the data active = activity change below about -65%; inconclusive = mostly about -30% to -63%; also: % is scaled to controls: 0 for no effect and ±100 for the full control effect
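AlphaScreen with GST-Six1 and His-Eya2 (5X mix: 250 nM and 500 nM), glutathione donor and nickel acceptor beads; buffer 50 mM Tris pH 8.0, 300 mM NaCl, 1 mM TCEP; 1 h at 37 C in the dark.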
CtBP-E1A blk = blocks the CtBP interaction with E1A; AlphaScreen GST-E1A/His-CtBP binding, 1536-well; stronger effect = lower value; activity change, % (no concentration beside the values); hit rate 0.49% among 340,000; AID 651724; in the data active = activity change below about -65%; inconclusive = mostly about -30% to -63%; also: % is scaled to controls: 0 for no effect and ±100 for the full control effect
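Steps: dispense buffer (Tris pH 8.0, NaCl 300 mM, TCEP 1 mM, BSA, Tween 20); add 5X protein mix (GST-E1A, His-CtBP, 125 nM each); pin 23 nL compound; 2 h at 37 °C, dark; add 5X beads (50 ug/mL); 1 h; read.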
JMJD2A Tudor inh = blocks the human JMJD2A Tudor domain; AlphaScreen JMJD2A-Tudor / H3K4me3 peptide binding; Potency, µM (titrated, usually from 114 µM), without a hit: top-dose activity change, negative = inhibition, hits mostly inhibitors; O75164; hit rate 4.4% among 390,000; also: potency is read from the fitted curve at half-maximal effect; % is scaled to controls: 0 for no effect and ±100 for the full control effect; nearly all actives have a fitted effect of over 50% in size
BAZ2B inh = inhibitors of human BAZ2B bromodomain | AlphaScreen BAZ2B-H3K14Ac peptide displacement | hit rate 4.4% among 360,000 | Potency, µM (highest dose often 114 µM), without a hit: at the highest dose activity change, negative = inhibition, hits mostly inhibitors; also: potency is read from the fitted curve at half-maximal effect; % is scaled to controls: 0 for no effect and ±100 for the full control effect; nearly all actives have a fitted effect of over 60% in size
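AlphaScreen displacement: compounds (up to 110uM) incubated 30 min at room temperature with a preformed 50 nM BAZ2B/50 nM biotinylated H3K14Ac peptide complex in PBS pH 7.4 with Tween-20. Donor and acceptor beads at 10 ug/mL final added, 20 min light-protected before reading.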
HP1b chromo inh = inhibitors of HP1-beta chromodomain binding to methylated histone tails; Potency, µM (doses to about 114 µM), inactives show top-dose activity change, negative = inhibition, hits mostly inhibitors; AID 540317; AlphaScreen HP1-beta / biotin-H3K9me3 peptide binding; P83916; hit rate 0.56% among 390,000; also: potency is read from the fitted curve at half-maximal effect; nearly all actives have a fitted effect of over 70% in size
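HP1-beta protein (50 nM final) preincubated 30 min at room temperature with biotinylated H3(1-18)K9me3 peptide (50 nM) in PBS pH 7.4, 0.01% Tween-20, then compound added for 30 min. AlphaScreen streptavidin donor/nickel chelate acceptor beads (10 ug/mL final), 30 min dark, luminescence read.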
Active calls of the source: *; ? = inconclusive; . = no result shown; [ ] = another dose, or the depositor's remark. Shown are actives, neighbours in structure and some others; about 10% of the full set was active somewhere. Unless noted, calls follow the shape of the dose curve; as a rule, active = well fitted inhibition curve with a large enough effect; inconclusive = small, poorly fitted or top-dose-only effect; inactive = no such curve, though single readings can be large or run the other way.

SMILES | G9a inh | Six1-Eya2 blk | CtBP-E1A blk | JMJD2A Tudor inh | BAZ2B inh | HP1b chromo inh
Cc1nnc(Sc2cc(NCCCO)c([N+](=O)[O-])c3nonc23)s1 | 5.6µM* | ? | -20 | 28µM* | -25% | 13µM*
Oc1ccc(Cl)cc1N=Nc1ccccc1 | 22µM* | -17 | . | 35µM* | 32µM* | -27%
COc1ccc(CCNC(=O)Cc2c(C)c3c(cc(C)c4c(C)c(C)oc43)oc2=O)cc1 | 6%[59 µM] | . | . | -19% | 0% | 24%
CSC[C@H]1CN(CCc2ccccc2)C(=O)[C@@H]1CC(=O)Nc1ccc(Br)cc1 | . | -10 | -9 | . | . | .
Cc1cc(-c2ccccc2)nc2cc(C(=O)Nc3cc(C(F)(F)F)ccc3Cl)nn12 | ? | . | . | ? | ? | 10%
O=C1NC(=O)C2(CCC(C3CCCCC3)CC2)N1 (stereo not drawn) | . | -5 | -1 | 3% | . | 30%
Cc1ccc2oc(=O)c(/C=C(\O)c3cccs3)nc2c1 | ? | 4 | 1 | -2% | -24% | 22%
COc1ccc(-c2[nH]c(-c3ccc(C)cc3)nc2SCC(=O)Nc2nccs2)cc1 | 45µM* | -14 | -12 | ? | ? | ?
COc1ccc(-c2ccc3nnc(SCC(=O)NCC4CCCO4)n3n2)cc1 (stereo not drawn) | 10% | 1 | -2 | -7% | 10% | 25%
COc1cc(/C=N/NC(=O)CNc2n[nH]c(=O)[nH]c2=O)ccc1OCc1ccccc1 | ? | -1 | -4 | -11% | -13% | 18%
FC(F)(F)c1ccc(Cl)c(-n2c(-c3ccco3)n[nH]c2=S)c1 | 10µM* | -6 | -3 | ? | -13% | 50%
CCOC(=O)C(C(=O)OCC)C(C)(C)/C(C)=N\Nc1ccc([N+](=O)[O-])cc1[N+](=O)[O-] | ? | ? | 1 | 32µM* | 10µM* | 35µM*
COc1cccc(C(=O)N2CCN(Cc3cc(Br)ccc3OC)CC2)c1 | 22µM* | -7 | -3 | 7.9µM* | 28µM* | ?
CCN(CC)CCCn1c2c(c(SCC(=O)Nc3ccc(C)c(F)c3)nc1=O)CCC2 | 56µM* | -1 | 0 | -8% | 5% | 24%
CCC(=O)c1ccccc1OCCCN1CCC(Cc2ccccc2)CC1 | 40µM* | -12 | -3 | 35µM* | -34% | ?
CCN(c1cccc(C)c1)S(=O)(=O)c1nnc(NC(=O)c2cccs2)s1 | 3.2µM* | . | . | ? | 3.5µM* | ?
CN(Cc1c(F)cccc1Cl)C(=O)CCc1c[nH]c2ccccc12 | ? | 4 | 2 | ? | 71µM* | -17%
COc1ccc(-c2nnc3ccc(SCC(=O)Nc4nc5ccccc5s4)nn23)cc1OC | -20%[59 µM] | -21 | -20 | 13%[57.1 µM] | 8% | 41%
Cn1ccnc1SC(=O)N1c2ccccc2Sc2ccccc21 | ? | 10 | 11 | 20µM* | ? | 3%
CCOC(=O)Cc1csc(NS(=O)(=O)c2ccc(F)cc2)n1 | 7% | 6 | -3 | -17%[11.4 µM] | -6% | 8%
COc1ccccc1-n1c(SC)nc2c(sc(=S)n2-c2ccccc2)c1=O | 29% | -4 | 1 | 1% | 1% | 25%
O=C1C2=C(Nc3ccccc3SC2c2ccccc2C(F)(F)F)c2ccccc21 (stereo not drawn) | 11µM* | . | . | 22µM* | ? | ?
COc1ccc(-c2cc(=O)oc3cc(OC(C)C(=O)NC(Cc4c[nH]c5ccc(O)cc45)C(=O)O)ccc23)cc1 (stereo not drawn) | 50µM* | -29 | -14 | -27% | 50µM* | 0%
O=C(N=C1c2ccccc2CN1c1ccccc1)c1cccc([N+](=O)[O-])c1 | 50µM* | -24 | -22 | ? | -33% | -22%
O=C(COc1ccc2ccccc2c1)N1CCN(C(=O)c2ccco2)CC1 | -37% | 2 | -12 | -10% | 13% | 5%
SMILES | G9a inh | Six1-Eya2 blk | CtBP-E1A blk | JMJD2A Tudor inh | BAZ2B inh | HP1b chromo inh
CCOC(=S)N/C(=N\S(=O)(=O)c1ccccc1)c1ccccc1 | 10µM* | 4 | 6 | -7% | 11% | ?
O=C1C(C=NCc2ccccn2)=C(O)c2ccccc21 | 4% | ? | ? | -7% | 89µM* | 21%
Cc1cc(=O)[nH]c(N/N=C/c2ccc(Cl)c([N+](=O)[O-])c2)n1 | . | -3 | -1 | -17% | -8% | 48%
CCOc1ccc(/C=C2\SC(=S)N(CCC(=O)Nc3cccc(C(=O)O)c3)C2=O)cc1 | 79µM* | -4 | -1 | 35µM* | 50µM* | ?
COc1ccc(-n2nnnc2SCC(=O)NCCc2ccccc2)cc1OC | 22µM* | 0 | -10 | -3% | ? | 32%
C=CCn1c(SCc2csc(C)n2)nc2sc3c(c2c1=O)CCC(C)C3 (stereo not drawn) | 20%[59 µM] | -2 | 4 | 22% | -3% | 55%
COC(=O)[C@@]12C[C@@H](CC(=O)N3CCSCC3)C(=O)N(Cc3ccccc3)C1=CCC(C)(C)C2 | . | -3 | -9 | . | . | .
COc1ccc(S(=O)(=O)Nc2c(O)ccc3ccccc23)cc1OC | . | -14 | 5 | 79µM* | . | 71µM*
Cc1cc(C)cc(NC(=S)/C(=C(\[O-])c2ccc(Cl)cc2Cl)[n+]2ccc(C(C)(C)C)cc2)c1 | 23%[12.7 µM] | 0 | . | -14% | -16% | 11%
CCCCCCN1CCN(C2CN(Cc3cn(Cc4ccc(C)cc4)nn3)S(=O)(=O)C2)CC1 (stereo not drawn) | . | -2 | -4 | . | . | .
COc1cccc(-c2nc(N3CCCC3)c3ccccc3n2)c1O | . | -8 | -3 | ? | ? | -9%
CCOc1ccc(N2CC(C(=O)N3CCCc4ccccc43)CC2=O)cc1 (stereo not drawn) | -39%[59 µM] | 11 | 5 | -16% | -4% | 16%
COCCN(C(=O)CSc1nnc(-c2ccc(F)cc2)n1N)c1c(N)n(CC(C)C)c(=O)[nH]c1=O | . | 0 | 2 | . | . | .
COc1ccc(Cl)cc1S(=O)(=O)N1CCN(CC(=O)Nc2ccccc2C(F)(F)F)CC1 | -5%[59 µM] | . | . | -13% | -2% | 46%
Cc1cc(C)c2c(c1)C1C=CCC1C(c1ccc(S(=O)(=O)N3CCOCC3)cc1)N2 (stereo not drawn) | 8.9µM* | -3 | 16 | -16% | -12% | 15%
CSCCC(NC(=O)c1cccc(S(=O)(=O)N2CCOCC2)c1)C(=O)Nc1ccc(F)cc1 (stereo not drawn) | 7.1µM* | -12 | 0 | -19% | -3% | 17%
O=C(CN1CCOc2ccccc21)NCc1ccc(Cl)cc1 | 50µM* | -9 | 1 | -18% | ? | 28%
COc1ccc(-c2oc(=O)c3cc(OC)c(OC)cc3c2C#CC2(O)CCCCC2)cc1 | . | 6 | 4 | -7% | . | 8%
CCCC#Cc1ccc2c(c1)O[C@@H](CN(C)Cc1ccc3c(c1)OCO3)[C@H](C)CN([C@@H](C)CO)S2(=O)=O | . | -9 | -9 | . | . | .

From PubChem BioAssay
